From PubChem BioAssay
PLK1 PBD block = PLK1 (human) polo-box domain binding inhibition; Plk1 PBD binding of FITC phosphopeptide, fluorescence polarization; Potency, µM, most hits filed as inhibitors; 360,000 tested, 2.8% active; note: series mostly up to about 57 µM; nearly all actives have a fitted effect of over 65% in size
VDR inh = blocks the human vitamin D receptor | P11473 | VDR-SRC2-3 peptide fluorescence polarization, 2 h | Potency, µM, most hits filed as inhibitors | 400,000 tested, 0.93% active | AID 504847
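FP read-out; VDR + SRC2-3 coactivator peptide; 23 nl compound by pintool; 2 h RT incubation; reagents held at 4 deg C, protected from light.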
Tb PFK block = inhibitors of T. brucei phosphofructokinase; O15648; T. brucei PFK, ADP-Glo luminescence; Potency, µM (highest dose often 57.5 µM), most hits filed as inhibitors; 330,000 tested, 0.17% active; note: nearly all actives have a fitted effect of over 60% in size
Target sequence (O15648 whole entry, looked up): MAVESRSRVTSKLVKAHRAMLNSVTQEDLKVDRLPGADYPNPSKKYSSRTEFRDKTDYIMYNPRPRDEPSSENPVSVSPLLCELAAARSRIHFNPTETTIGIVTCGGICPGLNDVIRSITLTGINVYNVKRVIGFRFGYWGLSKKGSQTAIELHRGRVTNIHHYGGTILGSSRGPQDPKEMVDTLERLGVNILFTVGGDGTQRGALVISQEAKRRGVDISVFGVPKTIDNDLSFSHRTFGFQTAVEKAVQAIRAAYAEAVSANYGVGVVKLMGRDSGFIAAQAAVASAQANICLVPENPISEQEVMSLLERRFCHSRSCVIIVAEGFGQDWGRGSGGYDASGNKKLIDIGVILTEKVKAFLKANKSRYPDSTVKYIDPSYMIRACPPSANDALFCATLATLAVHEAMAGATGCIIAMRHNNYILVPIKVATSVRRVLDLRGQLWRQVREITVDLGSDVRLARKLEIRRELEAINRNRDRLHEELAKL
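PFK 1.25 nM, F6P 0.5 mM, ATP 0.1 mM, 0.1 M TEA pH 8.0, 5 mM MgCl2, 0.01% Tween20, 0.1% BSA; 45 min RT. ADP-Glo readout. qHTS titration up to 57 uM; curves fitted, compounds curve-classed.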
BRCA1 expr up = increases BRCA1 expression | 380,000 tested, 1.1% active | Potency, µM (highest dose often 46.1 µM), usual class: activators | MCF7-BRCA1-FFLuc reporter, luminescence, 48 h; response scale: scaled: vehicle 0%, 10 µM genistein 100%; note: nearly all actives have a fitted effect of over 80% in size
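Activators of BRCA1 expression were detected as increased firefly luciferase luminescence in engineered MCF7 cells after 48 h compound incubation. Signals were scaled to genistein 10 microM as full activation.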
Of the large screens only hits and unclear results are named; the others gave an inactive call. This is a sample that favours compounds with a hit; in the whole collection about 3.9% have one here. Calls come from the whole dose curve; as a rule, active = well fitted curve in the direction sought with a large enough effect; inconclusive = small, poorly fitted or top-dose-only effect, or another doubt; inactive = no such curve, though single readings can be large; an effect the other way counts as inactive or inconclusive.

Cc1ccccc1-c1n[nH]c(=S)o1	none
Cc1ccccc1Nc1oc(-c2ccccc2)nc1CCc1ccccc1	none (no result: PLK1 PBD block, Tb PFK block, BRCA1 expr up)
C=CCn1cccc(C(=O)Nc2ccc(Cl)cc2)c1=O	BRCA1 expr up 5.6µM
CC(C)c1nnc(SCC(=O)N2CCc3ccccc32)n1N	PLK1 PBD block inconclusive, VDR inh 79µM
O=C(c1cc2ccccc2o1)N1CCCCCC1	BRCA1 expr up 8.91µM
CCOC(=O)C1=C(C)N[C@@]2(O)c3ccccc3C(=O)[C@@]12O	none
CN1CCN(c2ccc(CNC(=O)c3cccc4c(-c5ccc(F)c(F)c5)coc34)cc2)CC1	none (no result: VDR inh, Tb PFK block)
N#Cc1c(SCC(=O)Nc2nccs2)sc2c(O)cc(=O)[nH]c12	PLK1 PBD block inconclusive
CCCCNc1c2c3c(cccc3n(C)c1=O)C(=O)c1ccccc1-2	PLK1 PBD block 2.38µM
COc1ccc(-c2noc(N3CCN(c4ccc(C)cc4)C(C)C3)n2)cc1OC (stereo not given)	none (no result: PLK1 PBD block, Tb PFK block, BRCA1 expr up)
CC1=C(C(N)=O)C(c2ccccc2Br)n2ncnc2N1 (stereo not given)	none (no result: PLK1 PBD block, Tb PFK block)
COc1c2c(c(C(=O)/C=C/C(C)=C/c3ccccc3)c3c1OCO3)CCN(C)C2	VDR inh 44.7µM (no result: PLK1 PBD block, Tb PFK block, BRCA1 expr up)
O=C(/C=C/c1ccc(NC(=O)c2ccccc2-c2ccccc2C(=O)O)cc1)c1ccccc1	VDR inh 20µM
Cc1ccc(N2CCN(C(=S)c3ccc(-c4cccc([N+](=O)[O-])c4)o3)CC2)cc1	PLK1 PBD block 30µM, VDR inh inconclusive, Tb PFK block inconclusive
C=CCn1cccc(C(=O)Nc2cc(OC)c(OC)c(OC)c2)c1=O	PLK1 PBD block 21µM
O=C(N/N=C/c1ccccc1)c1ccc(-c2ccccc2)cc1	none
O=C(O)CCn1cc(/C=C\C(=O)c2ccc(Cl)cc2)c(-c2cccc(Br)c2)n1	PLK1 PBD block 23.8µM, VDR inh 50.1µM
COc1ccc(NC(=O)c2cc(-c3ccco3)nc3ccccc23)cc1S(=O)(=O)N1CCOCC1	PLK1 PBD block 21.2µM, VDR inh 28.2µM
Cc1cc(C)n(-c2nnc3c4ccccc4n(C)c3n2)n1	BRCA1 expr up 1.41µM
CCN(Cc1ccncc1)Cc1c(O)ccc2cc(Br)ccc12	PLK1 PBD block 10.6µM
COc1ccc(N2CCN(CC(O)COCCOc3ccc(Br)cc3)CC2)cc1 (stereo not given)	none
COc1ccc(OC)c(NC(=O)CCNS(=O)(=O)c2ccc3c(c2)CC(C)N3C(C)=O)c1 (stereo not given)	none (no result: VDR inh, Tb PFK block)
O=C(COC(=O)/C=C/c1ccccc1)Nc1cccnc1Cl	none
CCCSCCCNC(=O)C1CCN(c2nn3cc(-c4ccc(F)cc4)nc3s2)CC1	none (no result: PLK1 PBD block, Tb PFK block, BRCA1 expr up)
Clc1ccc(OCc2cn3ccccc3n2)c2ncccc12	BRCA1 expr up 3.16µM
Cc1ccc(NC(=O)c2cc(-c3ccco3)nc3ccccc23)cc1S(=O)(=O)N1CCOCC1	none
Cc1cccc(CSc2ccc3nnc(CCNS(=O)(=O)c4ccccc4)n3n2)c1	none (no result: PLK1 PBD block, Tb PFK block, BRCA1 expr up)
O=[N+]([O-])c1ccc(/C=N/Nc2ccccn2)cc1	BRCA1 expr up 1.41µM
O=C(c1ccc(F)cc1)N1CCC(c2ccccc2)C1 (stereo not given)	BRCA1 expr up 6.3µM
Cc1ccccc1C(=O)Nc1cccc(OCc2cc(=O)n3c4c(sc3n2)CCCC4)c1	none (no result: PLK1 PBD block, Tb PFK block)
Fc1cccc(-n2ncc3c2ncn2nc(COc4ccc(Cl)cc4)nc32)c1	none (no result: PLK1 PBD block, Tb PFK block, BRCA1 expr up)
COc1ccccc1/C=C/C(=O)NNC(=O)c1cc(C)oc1C	VDR inh inconclusive
COc1cccc2c1C(=O)c1c(O)c3c(c(O)c1C2=O)C[C@](O)(C(C)=O)C[C@H]3O[C@@H]1C[C@@H](N)[C@@H](O)[C@@H](C)O1	PLK1 PBD block inconclusive
CCOC(=O)c1ccc(O)cc1	none (no result: PLK1 PBD block, Tb PFK block, BRCA1 expr up)
CN1C(=O)N(C)c2ccc(C=O)c3cccc1c23	none
COc1ccc(OC)c(NC(=O)[C@H](CSCc2ccccc2)N2Cc3ccccc3C2=O)c1	none (no result: PLK1 PBD block, Tb PFK block)
Cc1ccc(C2CCN(C(=O)Nc3ccccc3)C2)cc1 (stereo not given)	BRCA1 expr up 5µM
COc1cccc([C@@H]2Oc3ccc(Br)cc3C(=O)[C@H]2OC(=O)NCc2ccco2)c1	none (no result: PLK1 PBD block, Tb PFK block, BRCA1 expr up)
O=C(O)[C@H](Cc1ccccc1)NC(=O)C(c1ccccc1)(c1ccccc1)c1ccccc1	PLK1 PBD block 27µM
O=C(c1cc2ccccc2o1)N1CCCC1	none
COc1cccc(/C=C/C(=O)NNC(=O)c2ccco2)c1OC	none
O=C(CSc1nnc(CN2CCOCC2)n1-c1ccc(Cl)cc1)N1CCc2ccccc21	VDR inh 79µM (no result: Tb PFK block)
O=C(/C=C/c1ccc(Br)o1)NCc1ccccc1	PLK1 PBD block inconclusive, VDR inh 89µM
CCOC(=O)C1(Cc2ccccc2)CCCN(Cc2cnn(CC)c2)C1 (stereo not given)	none
Cc1cc(C(=O)OCC(=O)Nc2cccc(S(N)(=O)=O)c2)c(C)o1	none
O=C(c1cncc(Br)c1)N1CCN(S(=O)(=O)c2ccccc2C(F)(F)F)CC1	PLK1 PBD block 21.2µM, VDR inh inconclusive
O=C(c1ccccc1)n1nnc2ccccc21	PLK1 PBD block 6µM (no result: Tb PFK block)
CN(C)c1ccc(N=Nc2ccnc3ccccc23)cc1	none (no result: PLK1 PBD block, VDR inh, Tb PFK block)
O=S(=O)(CCN1CCCCC1)Oc1ccc(Cl)cc1Cl	PLK1 PBD block 11.9µM
CN1CC=C2C(C#N)=C(N)C(C#N)(C#N)[C@H](c3ccoc3)[C@H]2C1	PLK1 PBD block 15µM, VDR inh inconclusive
CN(C)c1ccc(/C=C/c2ccnc3ccc(N)cc23)cc1	none (no result: PLK1 PBD block, VDR inh, Tb PFK block)
O/N=C/c1cn(-c2ccccc2)nc1-c1ccccc1	none
COc1ccccc1CNC(=O)CCNS(=O)(=O)c1cc(Br)cnc1N	PLK1 PBD block 26.7µM
COC(=O)Nc1sc2c(c1C(N)=O)CCCCCC2	PLK1 PBD block 13.4µM, VDR inh inconclusive
COc1cc(OC)c(OC)cc1/C=N/n1c(COc2ccccc2)n[nH]c1=S	PLK1 PBD block 27µM
CC(=O)NS(=O)(=O)c1cccnc1Nc1ccc(Cl)c(Cl)c1	PLK1 PBD block 9.47µM
O=C(NCc1ccccn1)c1nc(-c2cccs2)no1	PLK1 PBD block 27µM
Cc1ccc(-c2[nH]n3c(=O)c4c(nc3c2C)CCCC4)cc1	none
CC1CCC(NC(=O)CCS(=O)(=O)c2ccc3c(c2)CC(C)N3C(=O)C2CC2)CC1 (stereo not given)	PLK1 PBD block 30µM
Cc1ccc(-c2nnn(CC(=O)Nc3nnc(C(C)C)s3)n2)cc1	PLK1 PBD block 27µM
CCCc1nnc(NC(=O)c2cccc(OC)c2)s1	BRCA1 expr up 7.1µM
